The results in this text go back to PubChem BioAssay (EPA / NIEHS).

Assay [1] is described as follows: APR_HepG2_NuclearSize_72hr: Apredica 72-hour HepG2 Assay for Nuclear Size (AID 2282925). The following applies: high-content imaging, actives raise or lower the signal. The gist of the method: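 HepG2; cpd 0.39–200 uM, 10 conc, duplicate; 72 h; DMSO 0.5% v/v; fix 3.7% formaldehyde 30 min RT; Triton permeabilization; Hoechst 2 ug/mL; HCS imaging 20x; nuclear diameter; gain/loss fit vs DMSO.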

Assay [2] is described as follows: ATG_CRE_CIS: Attagene CIS-FACTORIAL HepG2 Assay for human cAMP Responsive Element (CRE) binding protein 3 (AID 2282926). The conditions noted are these: HepG2 CRE cis-reporter, Attagene multiplexed mRNA; actives raise or lower the signal. The gist of the method:
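We dosed HepG2 cells bearing multiple cis-promoter reporter units for 24 h and measured reporter mRNA by RT-PCR with capillary electrophoresis detection. Bidirectional concentration-response fitting used DMSO as negative control.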

The target in assay [3] is CCAAT/enhancer-binding protein beta (Homo sapiens) (UniProt P17676). Briefly: ATG_C_EBP_CIS: Attagene CIS-FACTORIAL HepG2 Assay for human CCAAT/Enhancer Binding Protein (C/EBP) beta (AID 2282927). The conditions noted are these: HepG2 Attagene cis-factorial transcription factor reporter; actives raise or lower the signal. An outline of the steps: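 Changes in reporter mRNA, rather than exogenous chimeric receptor activity, reflect native C/EBP signalling in transfected HepG2 cells dosed for 24 h; transcripts are detected by RT-PCR and capillary electrophoresis.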
CCAAT/enhancer-binding protein beta (Homo sapiens), sequence (P17676 whole entry, looked up): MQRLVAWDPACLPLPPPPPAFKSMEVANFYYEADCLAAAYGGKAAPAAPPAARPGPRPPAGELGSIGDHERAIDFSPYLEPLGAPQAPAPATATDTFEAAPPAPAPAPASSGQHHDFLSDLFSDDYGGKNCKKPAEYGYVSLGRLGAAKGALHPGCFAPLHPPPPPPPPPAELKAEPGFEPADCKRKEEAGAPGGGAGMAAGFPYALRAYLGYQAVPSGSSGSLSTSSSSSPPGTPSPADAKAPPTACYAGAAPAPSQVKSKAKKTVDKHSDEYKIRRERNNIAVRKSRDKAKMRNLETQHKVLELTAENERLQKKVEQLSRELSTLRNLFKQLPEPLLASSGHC

Assay [4] can be described thus: ATG_CMV_CIS: Attagene CIS-FACTORIAL HepG2 Assay for human CMV (Internal Marker) (AID 2282928).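 Note: endpoint acts as a background internal control marker rather than a target.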 The conditions noted are these: HepG2 CMV promoter reporter, transcription factor profiling; actives raise or lower the signal. An outline of the steps: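 CMV internal-marker background readout in transiently transfected HepG2 cells bearing cis-regulated reporter units. Reporter mRNA is measured 24 h after dosing by RT-PCR and capillary electrophoresis, with bidirectional fitting against DMSO.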

A short description of assay [5]: ATG_DR4_LXR_CIS: Attagene CIS-FACTORIAL HepG2 Assay for human Liver X Receptor (LXR), DR4 submotif (AID 2282929). The conditions noted are these: HepG2 Attagene DR4 cis-reporter, mRNA transcription; actives raise or lower the signal. The gist of the method: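 HepG2, transient MRTU transfection, cis-element (DR4) promoter; 24 h compound exposure; total RNA → oligo(dT) RT → PCR → 6-FAM primer extension → HpaI cut → CE. Gain/loss vs DMSO, bidirectional fit.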

A short description of assay [6]: ATG_AP_1_CIS: Attagene CIS-FACTORIAL HepG2 Assay for human Activator Protein 1 (AP-1) (AID 2282931). The conditions noted are these: HepG2 Attagene cis-factorial AP-1 reporter mRNA; actives raise or lower the signal. The gist of the method:
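Transient MRTU transfection of HepG2 → 24 h chemical treatment → RNA isolation, RT-PCR, 6-FAM labelling, HpaI digest → capillary electrophoresis. Fit: bidirectional, DMSO negative control.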

Assay [7] is described as follows: ATG_AP_2_CIS: Attagene CIS-FACTORIAL HepG2 Assay for human Activator Protein 2 (AP-2) (AID 2282932). The conditions noted are these: HepG2 AP-2 cis-reporter, Attagene transcription factor profiling; actives raise or lower the signal. The gist of the method: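 HepG2, transient MRTU transfection, cis-regulated reporters; 24 h compound exposure; RNA isolated, RT-PCR, 6-FAM labelling, HpaI digest, CE fluorescence. DMSO = negative control/baseline, bidirectional fit.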

Assay [8] in a line: ATG_BRE_CIS: Attagene CIS-FACTORIAL HepG2 Assay for human Bone Morphogenetic Protein (BMP) Response Element (BRE) (AID 2282933). The following applies: HepG2 BMP response element reporter, Attagene transcription factor profiling; actives raise or lower the signal. The gist of the method:
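A HepG2 multiplex reporter system measured inducible reporter mRNA 24 h post-dosing. Detection: RT-PCR, 6-FAM primer extension, HpaI digestion, capillary electrophoresis. Activity fitted bidirectionally relative to DMSO.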

The target in assay [9] is Transcription factor E2F1 (Homo sapiens) (UniProt Q01094). Briefly: ATG_E2F_CIS: Attagene CIS-FACTORIAL HepG2 Assay for human E2F Transcription Factor 1 (AID 2282935). The following applies: HepG2 Attagene cis-reporter, E2F reporter RNA transcripts; actives raise or lower the signal. The gist of the method:
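Cis-element reporter mRNA induction in transiently transfected HepG2, 24 h exposure. Activity fitted in both directions relative to DMSO negative control.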

Assay [10] in a line: ATG_E_Box_CIS: Attagene CIS-FACTORIAL HepG2 Assay for human Enhancer Box (E-box) (AID 2282936). The conditions noted are these: HepG2 E-box cis-reporter transcription, actives raise or lower the signal. An outline of the steps: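 Cells: HepG2 (human liver), transient MRTU transfection. Exposure 24 h. RNA → oligo(dT) RT → PCR → 6-FAM label → HpaI → CE. Activity fitted both directions relative to DMSO.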

Assay [11] is described as follows: ATG_M_61_CIS: Attagene CIS-FACTORIAL HepG2 Assay for M61 Transcription Factor (Internal Marker) (AID 2282937). The following applies: HepG2 Attagene CIS-FACTORIAL M61 internal marker reporter; actives raise or lower the signal. An outline of the steps:
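Human liver HepG2, transient MRTU transfection (cis promoter elements), 24 h compound. Total RNA → oligo(dT) RT → PCR → FAM label → HpaI → CE. Internal background marker; bidirectional fitting, DMSO = baseline.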

Assay [12] is described as follows: ATG_EGR_CIS: Attagene CIS-FACTORIAL HepG2 Assay for human Early Growth Response 1 (EGR1) (AID 2282938). The following applies: HepG2 Attagene CIS-FACTORIAL EGR reporter mRNA; actives raise or lower the signal. An outline of the steps: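 Transient transfection of human HepG2 with multiple cis-regulated reporter units, chemical exposure 24 h, total RNA isolated. Reverse transcription, PCR, fluorescent labelling and capillary electrophoresis quantify reporter transcripts; activity fitted bidirectionally against DMSO.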

Assay [13] is described as follows: ATG_M_19_CIS: Attagene CIS-FACTORIAL HepG2 Assay for M19 Transcription Factor (Internal Marker) (AID 2282939). The conditions noted are these: HepG2 Attagene CIS-FACTORIAL M19 internal marker reporter; actives raise or lower the signal. An outline of the steps:
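Chemical-treated HepG2 (24 h) with MRTU constructs; reporter transcripts detected by fluorescent RT-PCR fragment analysis on capillary electrophoresis. Internal background marker, DMSO as baseline.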

Assay [14] in a line: ATG_Ets_CIS: Attagene CIS-FACTORIAL HepG2 Assay for human Erythroblast Transformation Specific (ETS) (AID 2282941). The conditions noted are these: HepG2 ETS cis-reporter transcription, actives raise or lower the signal. An outline of the steps:
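HepG2 cells transfected with multiple cis-regulated reporter units measuring endogenous ETS-driven transcription, 24 h after dosing. Reporter mRNA quantified by RT-PCR with capillary electrophoresis; bidirectional fit relative to DMSO.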

In assay [15] the target is Hepatocyte nuclear factor 3-beta (Homo sapiens) (UniProt Q9Y261). The assay is described as follows: ATG_FoxA2_CIS: Attagene CIS-FACTORIAL HepG2 Assay for human Forkhead box A2 (FOXA2) (AID 2282942). The following applies: HepG2 cis-reporter transcription factor activity, 24 h; actives raise or lower the signal. The gist of the method:
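Transient MRTU transfection of HepG2 liver cells; 24 h treatment; total RNA → oligo(dT) RT → PCR → FAM primer extension → HpaI cut → CE. Bidirectional fit vs DMSO.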

Assay [16] in a line: ATG_FoxO_CIS: Attagene CIS-FACTORIAL HepG2 Assay for human Forkhead box O (FoxO) (AID 2282943). The following applies: HepG2 Attagene cis-reporter, FoxO element, mRNA; actives raise or lower the signal. An outline of the steps:
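Human hepatoma HepG2 cells carry transiently introduced reporter transcription units controlled by cis promoter elements. Chemical treatment lasted 24 h, and mRNA signal was compared with DMSO.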

Assay [17] in a line: ATG_GATA_CIS: Attagene CIS-FACTORIAL HepG2 Assay for human GATA Binding Protein (AID 2282944). The following applies: HepG2 GATA cis-element reporter, Attagene multiplex mRNA; actives raise or lower the signal. An outline of the steps: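 Transfected cis-reporter HepG2 cells were treated with chemicals for 24 hours. Total RNA was then converted to cDNA, amplified with reporter-specific primers and analysed by fluorescent capillary electrophoresis, using DMSO-treated wells as baseline.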

Assay [18] concerns the target Aryl hydrocarbon receptor (Homo sapiens) (UniProt P35869). Briefly: ATG_Ahr_CIS: Attagene CIS-FACTORIAL HepG2 Assay for human Aryl Hydrocarbon Receptor (Ahr) (AID 2282930). The conditions noted are these: HepG2 AhR cis-factorial reporter transcription; actives raise or lower the signal. The gist of the method:
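HepG2, transient MRTU (cis) transfection, 24 h exposure. RNA → cDNA → PCR → 6-FAM primer extension → HpaI 2 h 37 C → CE. Fit: bidirectional, DMSO baseline.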

In assay [19] the target is Retinoic acid receptor alpha (Homo sapiens) (UniProt P10276). The assay is described as follows: ATG_DR5_RAR_CIS: Attagene CIS-FACTORIAL HepG2 Assay for human Retinoic Acid Receptor Alpha (RARE), DR5 submotif (AID 2282934).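 For AC50: reporter responds to endogenous RAR alpha beta and gamma in HepG2 not RARA alone.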 The following applies: HepG2 Attagene cis-factorial RARE DR5 reporter, mRNA; actives raise or lower the signal. An outline of the steps: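 HepG2, transient cis-reporter transfection, 24 h exposure. mRNA readout: RT-PCR, FAM label, HpaI cut, capillary electrophoresis. DMSO baseline, gain/loss fitting.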
Retinoic acid receptor alpha (Homo sapiens), sequence (P10276 whole entry, looked up): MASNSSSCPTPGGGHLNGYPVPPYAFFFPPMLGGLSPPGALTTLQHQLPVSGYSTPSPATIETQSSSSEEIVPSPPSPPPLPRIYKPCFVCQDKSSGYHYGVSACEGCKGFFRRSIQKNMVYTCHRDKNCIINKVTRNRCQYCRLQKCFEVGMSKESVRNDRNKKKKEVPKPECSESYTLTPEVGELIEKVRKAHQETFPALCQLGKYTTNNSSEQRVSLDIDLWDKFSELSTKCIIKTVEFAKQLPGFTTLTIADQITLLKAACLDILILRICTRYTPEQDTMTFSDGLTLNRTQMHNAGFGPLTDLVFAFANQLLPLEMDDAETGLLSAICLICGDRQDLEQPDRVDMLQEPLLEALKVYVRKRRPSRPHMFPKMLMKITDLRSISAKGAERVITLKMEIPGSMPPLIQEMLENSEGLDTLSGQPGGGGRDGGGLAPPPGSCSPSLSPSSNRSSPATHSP

A short description of assay [20]: ATG_ERE_CIS: Attagene CIS-FACTORIAL HepG2 Assay for Estrogen Response Element (ERE) (AID 2282940). The following applies: HepG2 ERE cis-reporter, Attagene RNA transcript; actives raise or lower the signal. An outline of the steps:
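Human liver cells (HepG2) bearing transiently transfected, promoter-regulated reporter units were exposed 24 h. Reporter mRNA induction was detected by capillary electrophoresis of labelled RT-PCR products and fitted bidirectionally to DMSO.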

Some compounds were tested as several samples or in several runs, with calls that do not always agree. The source made the active and inactive calls. Rule for the calls: active = hit-call score of the fitted dose curve at least 0.9, where 1 is the maximum; inactive = score below 0.9.

Transcription factor E2F1 (Homo sapiens), sequence (Q01094 whole entry, looked up): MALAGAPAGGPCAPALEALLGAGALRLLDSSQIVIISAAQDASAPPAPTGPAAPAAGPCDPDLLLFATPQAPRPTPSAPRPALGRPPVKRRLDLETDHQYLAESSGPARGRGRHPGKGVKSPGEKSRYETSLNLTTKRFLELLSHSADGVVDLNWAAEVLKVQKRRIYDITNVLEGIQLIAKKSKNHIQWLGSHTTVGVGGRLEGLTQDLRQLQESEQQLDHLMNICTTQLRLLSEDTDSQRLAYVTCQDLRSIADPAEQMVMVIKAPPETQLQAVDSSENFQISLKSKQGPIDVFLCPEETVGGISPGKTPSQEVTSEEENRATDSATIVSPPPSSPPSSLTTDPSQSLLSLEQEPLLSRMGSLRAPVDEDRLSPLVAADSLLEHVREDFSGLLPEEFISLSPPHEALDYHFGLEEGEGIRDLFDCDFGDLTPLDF
Aryl hydrocarbon receptor (Homo sapiens), sequence (P35869 whole entry, looked up): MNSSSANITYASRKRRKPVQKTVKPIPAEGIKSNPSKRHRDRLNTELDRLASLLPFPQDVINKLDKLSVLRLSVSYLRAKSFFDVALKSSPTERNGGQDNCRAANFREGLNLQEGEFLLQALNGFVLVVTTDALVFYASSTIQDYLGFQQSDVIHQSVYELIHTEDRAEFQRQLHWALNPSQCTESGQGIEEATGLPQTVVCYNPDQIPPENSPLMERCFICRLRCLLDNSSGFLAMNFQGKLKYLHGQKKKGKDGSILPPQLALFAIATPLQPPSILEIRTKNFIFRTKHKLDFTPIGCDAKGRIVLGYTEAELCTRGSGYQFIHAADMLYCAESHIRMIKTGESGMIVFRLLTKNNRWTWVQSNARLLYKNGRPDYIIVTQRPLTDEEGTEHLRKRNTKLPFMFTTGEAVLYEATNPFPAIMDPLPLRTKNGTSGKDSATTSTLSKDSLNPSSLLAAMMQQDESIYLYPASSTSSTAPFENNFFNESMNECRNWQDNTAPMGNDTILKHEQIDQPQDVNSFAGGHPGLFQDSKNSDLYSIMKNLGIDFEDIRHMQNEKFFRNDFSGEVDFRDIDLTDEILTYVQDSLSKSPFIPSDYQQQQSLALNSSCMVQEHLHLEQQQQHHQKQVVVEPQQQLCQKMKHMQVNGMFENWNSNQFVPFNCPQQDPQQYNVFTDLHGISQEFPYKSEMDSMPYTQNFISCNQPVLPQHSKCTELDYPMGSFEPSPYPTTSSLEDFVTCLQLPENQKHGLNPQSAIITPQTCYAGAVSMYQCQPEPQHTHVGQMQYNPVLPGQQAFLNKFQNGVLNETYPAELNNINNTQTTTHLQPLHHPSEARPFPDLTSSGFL
Hepatocyte nuclear factor 3-beta (Homo sapiens), sequence (Q9Y261 whole entry, looked up): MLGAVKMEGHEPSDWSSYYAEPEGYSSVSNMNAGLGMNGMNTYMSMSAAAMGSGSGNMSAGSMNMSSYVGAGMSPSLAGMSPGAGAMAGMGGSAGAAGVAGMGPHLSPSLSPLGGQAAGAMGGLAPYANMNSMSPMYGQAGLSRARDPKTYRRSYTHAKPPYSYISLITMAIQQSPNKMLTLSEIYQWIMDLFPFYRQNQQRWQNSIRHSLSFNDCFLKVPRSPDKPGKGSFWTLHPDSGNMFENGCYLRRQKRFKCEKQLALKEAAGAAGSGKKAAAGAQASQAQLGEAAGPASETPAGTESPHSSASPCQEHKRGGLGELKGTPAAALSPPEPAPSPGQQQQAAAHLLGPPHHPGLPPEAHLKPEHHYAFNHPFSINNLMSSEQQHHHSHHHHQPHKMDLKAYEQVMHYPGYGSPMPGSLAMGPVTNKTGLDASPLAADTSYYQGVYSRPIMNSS

Take `N[C@@H](Cc1cc(I)c(Oc2ccc(O)c(I)c2)c(I)c1)C(=O)O`: the compound was classed as inactive in [1], in assay [2], in assay [3], in assay [4], in assay [5] and in [6]. Further, the result in assay [7], in [8], in assay [9], in [10], in assay [11] and in assay [12] was inactive. Also, the compound was classed as inactive in assay [13], in assay [14], in [15], in [16] and in [17]. The AC50 is 22.6 µM (active) in assay [6] and 1.32 µM (active) in assay [15].

Consider `COC(=O)c1c(Cl)nn(C)c1S(=O)(=O)NC(=O)Nc1nc(OC)cc(OC)n1`, for which the compound was classed as inactive in [1], in assay [2], in assay [4], in [5], in [18] and in [7]. The compound was classed as inactive in assay [8], in assay [19], in assay [9], in assay [10], in assay [11] and in assay [12]. Besides, the outcome in [13], in assay [20], in [14], in assay [15] and in assay [16] was inactive. The AC50 in assay [3] was 4.06 µM (active).

For the compound `CCCN(CCC)c1c([N+](=O)[O-])cc(C(F)(F)F)c(N)c1[N+](=O)[O-]`, the result in assay [1], in assay [2], in assay [3], in assay [7], in [19] and in [9] was inactive. Besides, the outcome in assay [10], in [11], in assay [12], in assay [13], in assay [20] and in assay [14] was inactive. In addition, the compound was called inactive in assay [15]. The AC50 in assay [4] was 24.5 µM (active); in assay [5] it was 6.65 µM (active); in [18], 28.9 µM (active); in [8], 36.1 µM (active); in assay [16], 50 µM (active).

Consider `CCN(Cc1c(F)cccc1Cl)c1c([N+](=O)[O-])cc(C(F)(F)F)cc1[N+](=O)[O-]`, for which the call in [1], in assay [2], in [3], in assay [18], in assay [7] and in assay [9] was inactive. The outcome in assay [10], in assay [11], in [13], in assay [14], in [15] and in assay [16] was inactive. Also, the concentration at half-maximal activity (AC50) is 10.6 µM (active) in assay [4]; 8.45 µM (active) in assay [5]; 1.4 µM (active) in [8]; 1.8 µM (active) in assay [19]; 1.81 µM (active) in assay [20].

For the compound `S=C([S-])NCCNC(=S)[S-].[Mn+2]`, the compound was classed as inactive in [1], in assay [2], in assay [3], in [4], in assay [5] and in [18]. The compound was called inactive in assay [6], in [7], in assay [8], in assay [9], in assay [10] and in [11]. Moreover, the compound was classed as inactive in assay [13], in assay [14], in assay [15], in [16] and in [17].

Regarding `CCOC(=O)COc1cc(-n2ncc(C(F)(F)F)c(C)c2=O)c(F)cc1Cl`, the outcome in [1], in assay [2], in assay [3], in [4], in [5] and in [18] was inactive. Moreover, the compound was classed as inactive in assay [7], in [8], in assay [19], in [9], in assay [10] and in assay [11]. Also, the compound was called inactive in assay [12], in assay [13], in [20], in assay [14], in assay [15] and in assay [16]. The call in [17] was inactive.

As a reminder, the AC50 is the concentration giving half of the maximal activity seen.
